A short description of assay [1]: Human pregnane X receptor (PXR) small molecule agonists, qHTS cell viability counter screen (AID 1346977). Also: nearly all actives have a fitted effect of over 50% in size. Also: potency is read from the fitted curve at half-maximal effect. In short, it runs like this: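 Same-well viability read: CellTiter-Fluor added after 23 hr compound exposure, fluorescence measured 1 hr later. Cells were PXR-Luc HepG2 seeded at 2,000/well in 5% charcoal-stripped FBS medium, rested 5 hr before dosing at 37 C.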
Background: Quantitative high-throughput screening tests each substance at several concentrations.

Assay [2] can be described thus: Caspase-3/7 induction in HepG2 cells by small molecules, qHTS assay (AID 1346978). Also: nearly all actives have a fitted effect of over 15% in size. Also: potency is read from the fitted curve at half-maximal effect. In outline: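 Wild-type HepG2 cells (2,000/well) were settled 5 h at 37 C, 5% CO2, then exposed to compounds in DMSO for 17 h. Caspase-3/7 activity was read by luminescence 30 min after adding Caspase-Glo 3/7 reagent at room temperature.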
Assay [3] is described as follows: Caspase-3/7 induction in CHO-K1 cells by small molecules, qHTS cell viability counter screen (AID 1346979). Also: nearly all actives have a fitted effect of over 35% in size. Also: potency is read from the fitted curve at half-maximal effect. In outline: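 Cytotoxicity counter screen: CellTiter-Fluor added to compound-treated wild-type CHO-K1 cells at 16 h (37C, 5% CO2), fluorescence measured 1 h later; same wells as caspase-3/7 measurement.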
Assay [4] is described as follows: Caspase-3/7 induction in CHO-K1 cells by small molecules, qHTS assay (AID 1346980). Also: nearly all actives have a fitted effect of over 15% in size. In outline: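 Wild-type cells were seeded at 1,500 per well and settled 5 hr at 37 C, 5% CO2, then exposed to DMSO-dissolved compounds for 17 hr. Caspase-Glo 3/7 reagent was added, and luminescence was read after 30min at room temperature.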
The nature of assay [5]: Caspase-3/7 induction in HepG2 cells by small molecules, qHTS cell viability counter screen (AID 1346981). Also: nearly all actives have a fitted effect of over 30% in size. Also: potency is read from the fitted curve at half-maximal effect. In short, it runs like this: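 In this quantitative HTS counter screen, compounds delivered in DMSO were left on unmodified HepG2 cells for 16 hr at 37 C. Viability was then determined fluorometrically with CellTiter-Fluor, in parallel with caspase-3/7 induction in the same wells.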

In assay [6] the target is Nuclear receptor subfamily 1 group I member 2 (Homo sapiens) (UniProt O75469). The experiment in a line: Human pregnane X receptor (PXR) small molecule agonists, qHTS assay (AID 1346982). Also: nearly all actives have a fitted effect of over 35% in size. Also: potency is read from the fitted curve at half-maximal effect. In short, it runs like this: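 Reporter HepG2 cells expressing PXR-Luc are cultured in charcoal-stripped FBS (5%), treated with compounds for 24 hr at 37 C, and assayed by ONE-Glo luminescence after 30 min at room temperature.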
Chain of Nuclear receptor subfamily 1 group I member 2 (Homo sapiens) (O75469 whole entry, looked up): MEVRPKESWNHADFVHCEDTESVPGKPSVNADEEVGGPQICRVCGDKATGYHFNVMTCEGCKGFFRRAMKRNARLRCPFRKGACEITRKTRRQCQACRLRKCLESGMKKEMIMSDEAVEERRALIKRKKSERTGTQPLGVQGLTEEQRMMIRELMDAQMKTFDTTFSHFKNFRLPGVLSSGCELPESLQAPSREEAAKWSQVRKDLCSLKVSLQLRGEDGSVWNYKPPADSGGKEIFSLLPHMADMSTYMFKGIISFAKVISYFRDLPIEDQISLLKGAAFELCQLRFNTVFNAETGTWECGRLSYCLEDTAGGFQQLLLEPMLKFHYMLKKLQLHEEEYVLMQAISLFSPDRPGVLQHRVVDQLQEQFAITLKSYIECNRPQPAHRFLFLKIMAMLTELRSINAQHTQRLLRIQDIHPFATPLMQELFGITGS

Assay [7] deals with Cytochrome P450 2D6 (Homo sapiens) (UniProt P10635). Nature of the assay: Cytochrome P450 Family 2 Subfamily D Member 6 (CYP2D6) small molecule antagonists: luciferase reporter qHTS assay (AID 1671196). Also: nearly all actives have a fitted effect of over 50% in size. Also: potency is read from the fitted curve at half-maximal effect. In short, it runs like this: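 Test chemicals meet CYP2D6 plus proluciferin substrate (10 min, RT); NADPH regenerating solution then drives turnover for 1 h. Detection reagent halts the reaction; luminescence measured after 20 min.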
Chain of Cytochrome P450 2D6 (Homo sapiens) (P10635 whole entry, looked up): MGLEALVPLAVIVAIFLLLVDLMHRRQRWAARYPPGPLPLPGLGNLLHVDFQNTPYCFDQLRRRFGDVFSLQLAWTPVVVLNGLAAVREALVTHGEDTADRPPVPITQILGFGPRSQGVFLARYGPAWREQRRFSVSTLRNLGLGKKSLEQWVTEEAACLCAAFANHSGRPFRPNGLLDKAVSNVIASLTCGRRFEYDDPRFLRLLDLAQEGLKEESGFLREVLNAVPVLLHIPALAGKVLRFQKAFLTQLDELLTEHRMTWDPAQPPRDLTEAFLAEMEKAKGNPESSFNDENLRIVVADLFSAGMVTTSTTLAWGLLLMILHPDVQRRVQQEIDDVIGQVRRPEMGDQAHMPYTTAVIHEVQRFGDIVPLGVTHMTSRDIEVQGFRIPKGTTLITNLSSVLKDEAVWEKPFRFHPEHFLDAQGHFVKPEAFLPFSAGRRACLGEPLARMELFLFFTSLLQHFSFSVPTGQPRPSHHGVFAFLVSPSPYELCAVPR
(Reporter assays use an easily measured gene product as a stand-in for the process of interest.)

The target of assay [8] is Nuclear receptor subfamily 1 group I member 2 (Rattus norvegicus) (UniProt Q9R1A7). The experiment in a line: Rat pregnane X receptor (rPXR) activation by small molecules, qHTS assay (AID 1346983). Also: nearly all actives have a fitted effect of over 20% in size. Particulars: rPXR luciferase reporter cells, One-Glo luminescence, 24 h; max activation: stronger effect = higher value. In outline: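 Cell-based rPXR luciferase reporter assay, 2,000 cells per well, rested 5hr at 37 C before compound addition in DMSO, then 24 hr at 37 C. One-Glo reagent was added and luminescence read after 30 min at room temperature.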
Chain of Nuclear receptor subfamily 1 group I member 2 (Rattus norvegicus) (Q9R1A7 whole entry, looked up): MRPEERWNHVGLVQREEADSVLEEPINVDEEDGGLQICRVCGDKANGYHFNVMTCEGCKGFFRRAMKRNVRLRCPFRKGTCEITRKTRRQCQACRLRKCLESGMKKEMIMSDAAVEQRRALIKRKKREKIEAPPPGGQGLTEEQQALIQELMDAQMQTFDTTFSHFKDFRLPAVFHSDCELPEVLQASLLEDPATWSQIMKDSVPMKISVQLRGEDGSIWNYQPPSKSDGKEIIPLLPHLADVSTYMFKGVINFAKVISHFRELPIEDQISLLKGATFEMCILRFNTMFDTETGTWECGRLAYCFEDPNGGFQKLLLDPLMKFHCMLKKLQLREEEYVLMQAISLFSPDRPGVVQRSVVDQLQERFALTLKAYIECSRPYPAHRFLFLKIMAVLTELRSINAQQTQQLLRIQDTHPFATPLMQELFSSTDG

Assay [9] concerns the target Nuclear receptor subfamily 1 group I member 2 (Homo sapiens) (UniProt O75469). The experiment in a line: CYP3A4 induction through human pregnane X receptor (PXR) by small molecules, qHTS assay (AID 1346984). Also: nearly all actives have a fitted effect of over 40% in size. In outline: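 Induction measured in HepG2-based DPX-2 cells co-expressing human PXR and a CYP3A4 promoter-driven luciferase. After a 24-hour compound exposure, cells received CYP3A4 luciferin substrate at 3uM final for 3 hours, and light output was then recorded.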

For assay [10] the target is unchanged. The experiment in a line: Human pregnane X receptor (PXR) activation by small molecules, qHTS assay (AID 1346985). Also: nearly all actives have a fitted effect of over 40% in size. In short, it runs like this:
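DPX-2 cells (HepG2 co-transfected with a PXR response element and a CYP3A4-promoter luciferase construct) were seeded at 2,000 per well, rested 5 hr at 37C, then exposed to DMSO-dissolved compounds for 24 hr. Activation was read as luciferase luminescence.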

Molecules are shown by their SMILES. “And” between values parts separate entries of the source, which are not always exact repeats. Equal entries are not always repeated. Inconclusive results are not listed. Some compounds were tested as several samples or in several runs, with calls that do not always agree. The source made the active and inactive calls. Calls follow the shape of the dose curve; as a rule, active = well fitted curve in the direction sought with a large enough effect in the repeat runs; inconclusive = weak or mixed curves; inactive = no such curve, though single readings can be large; an effect the other way counts as inactive or inconclusive.
% is scaled to controls: 0 for no effect and ±100 for the full control effect.

In the case of `O=[N+]([O-])C(CO)(CO)CO`, the Potency in assay [1] is 758 nM (active) and inactive; in assay [3], 1.7 µM (active) and inactive; in assay [5] it was 4.26 µM (active) and inactive; in assay [6], 1.35 µM (active) and inactive. Also, the Potency result in assay [2], in assay [4] and in assay [7] was “inactive” in each case.
As to `C=C(C)C(=O)OCC(CC)(COC(=O)C(=C)C)COC(=O)C(=C)C`, the Potency result in [1], in assay [2], in assay [3], in assay [4], in [5] and in [6] was “inactive” throughout. Moreover, the Potency in assay [7] was 16.2 µM (active).
`CCCCCCCCCCCCN`: the Potency result was “inactive and 30.6 µM (active)” in assay [1]; “inactive and 61.1 µM (active)” in assay [2]; “inactive and 30.6 µM (active)” in assay [3]; 16 µM (active) and 2.24 µM (active) and 8.09 µM (active) in assay [7]. Also, the Potency entry in [4], in [5] and in [6] was “inactive” in each case.
Regarding `Oc1ccc2ccccc2c1N=Nc1ccccc1`, the Potency is 27.3 µM (active) and 30.6 µM (active) in assay [1]; 48.5 µM (active) and 27.3 µM (active) in [3]; 48.5 µM (active) and 27.3 µM (active) in assay [5]; 43.2 µM (active) and 21.7 µM (active) in [6]; 35.6 µM (active) and inactive in assay [7]. Besides, the Potency result in assay [2] and in assay [4] was “inactive” throughout.
`CC(C)(C)C(=O)C1C(=O)c2ccccc2C1=O`: the Potency in assay [1] was 50.1 µM (active); in [3] it was 27 µM (active) and 43.3 µM (active); in assay [5], 60.5 µM (active); in assay [6] it was 60.5 µM (active) and inactive. In addition, the Potency entry in assay [2], in [4] and in assay [7] was “inactive” throughout.
As for `O=C(Cl)c1c(Cl)c(Cl)c(C(=O)Cl)c(Cl)c1Cl`, the Potency entry in [1], in assay [2], in assay [3], in assay [4], in assay [5] and in assay [6] was “inactive” in each case. For the same compound, in assay [7], the Potency was 89.4 µM (active).
Turning to `CCCCC(CC)COC(C)=O` (centres undefined), the Potency entry in assay [1], in assay [2], in assay [3], in [4], in assay [5] and in assay [6] was “inactive” throughout. In assay [7], the Potency entry was “inactive”.
For the compound `O=C(Oc1ccccc1)c1ccc(O)cc1`, the Potency result in [1], in [2], in assay [3], in [4], in assay [5] and in [6] was “inactive” in each case. Besides, in assay [7], the Potency result is “inactive”.
With `S=c1nc[nH]c2nc[nH]c12`, the Potency result in assay [1], in [2], in [3], in assay [4], in [6] and in assay [7] was “inactive” in each case. The max activation in assay [8] is -6.82% (inactive). Further, the compound was classed as inactive in [9].
Regarding `C=C(C#N)C(=O)OCC`, the Potency entry in assay [1], in assay [2], in assay [4], in assay [5] and in [6] was “inactive” each time. For the same compound, the Potency result in [3] was “inactive and 61.1 µM (active)”; in assay [7] it was 44.7 µM (active).
As to `Oc1c(Cl)cc(Cl)c(Cl)c1Cl`, the Potency entry in [2], in [4] and in assay [7] was “inactive” throughout. Moreover, in [6], the Potency was 59.8 µM (active) and 54.5 µM (active).
Consider `C=C1CC[C@H](O)CC1=C/C=C1\CCC[C@]2(C)[C@@H]([C@H](C)/C=C/[C@H](C)C(C)C)CC[C@@H]12`, for which the Potency result in [1] and in assay [2] was “inactive” in each case. For the same compound, the Potency in assay [3] was 54 µM (active) and 48.6 µM (active); in assay [6], 34.1 µM (active) and 30.6 µM (active). In addition, in [8], the max activation was -1.33% (inactive). Besides, the outcome in [9] and in assay [10] was inactive.
Take `CCCCNC(N)=O`: the Potency entry in [1], in assay [2], in assay [3], in [4], in assay [5] and in assay [6] was “inactive” each time. For the same compound, in assay [7], the Potency entry was “inactive”.
On to `CCC(=O)O`, for which the Potency result in [1], in [2], in assay [3], in assay [4], in [5] and in [6] was “inactive” each time. In addition, the Potency entry in assay [7] was “inactive”.
As for `OCC#CCO`, the Potency result in [1], in assay [2], in [4], in assay [5] and in assay [7] was “inactive” in each case. For the same compound, the Potency in [6] is 55.3 µM (active) and inactive.
In the case of `CC1(C)CC(N=C=O)CC(C)(CN=C=O)C1` (centres undefined), the Potency result in [1], in [2], in [3], in [4], in [5] and in assay [6] was “inactive” throughout. In [7], the Potency is 25.5 µM (active) and 39.9 µM (active).
Take `C=C(C)C(=O)OCCCCCCCCCCCC`: the Potency entry in assay [1], in assay [2], in assay [3], in assay [4], in [5] and in assay [6] was “inactive” each time. The Potency result in assay [7] was “inactive”.
For `CS(=O)(=O)Nc1ccc([N+](=O)[O-])cc1Oc1ccccc1`, the Potency entry in assay [2] and in assay [4] was “inactive” in each case. Further, the Potency in [3] is 54.5 µM (active); in [5], 54.5 µM (active) and 29.8 µM (active). Further, the max activation in [8] is -5.28% (inactive).
On to `OC[C@@H](O)[C@@H](O)[C@H](O)[C@@H](O)CO`, for which the Potency result in assay [1], in assay [2], in assay [3], in [4], in assay [5] and in assay [6] was “inactive” in each case. For the same compound, the Potency result in [7] was “inactive”.
As to `CCc1ccccc1O`, the Potency result in [1], in assay [2], in assay [3], in assay [4] and in assay [5] was “inactive” throughout. Also, the Potency in assay [7] was 35.4 µM (active) and inactive.
